Measured values published in PMC5540273 (PLoS ONE, 2017).

Columns and labels:
Conditions in all cases: concentration: 1 μM,replicates: in singlicate; n = 1
STK36 = system: STK36
STK39 = system: STK39
SYK = system: SYK
SgK110 = system: SgK110
TAK1 = system: T1, TAK1
T1 construct: gene MAP3K7

TAOK1 = system: TAOK1
TAOK2 = system: TAOK2
TAOK3 = system: TAOK3
TBK1 = system: TBK1
TEC = system: TEC
TESK1 = system: TESK1
TGFBR1 = system: TGFBR1
TGFBR2 = system: TGFBR2
TIE1 = system: TIE1
TIE2 = system: T2, TIE2
T2 construct: gene TEK

TLK1 = system: TLK1
TLK2 = system: TLK2
TNIK = system: TNIK
TNK1 = system: TNK1
TNK2 = system: TNK2
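Also: KINOMEscan kinase panel screen.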

| SMILES | %Inh (STK36) | %Inh (STK39) | %Inh (SYK) | %Inh (SgK110) | %Inh (TAK1) | %Inh (TAOK1) | %Inh (TAOK2) | %Inh (TAOK3) | %Inh (TBK1) | %Inh (TEC) | %Inh (TESK1) | %Inh (TGFBR1) | %Inh (TGFBR2) | %Inh (TIE1) | %Inh (TIE2) | %Inh (TLK1) | %Inh (TLK2) | %Inh (TNIK) | %Inh (TNK1) | %Inh (TNK2) |
| --- | --- | --- | --- | --- | --- | --- | --- | --- | --- | --- | --- | --- | --- | --- | --- | --- | --- | --- | --- | --- |
| COc1ccc(C[C@@H](CN)NC(=O)c2cc(Br)c(-c3ccnc4[nH]ccc34)s2)cc1.Cl.Cl [GSK1389063] | 0% | 16% | 39% | 85% | 75% | 87% | 27% | 60% | 1% | 0% | 20% | 1% | 0% | 88% | 39% | 19% | 15% | 30% | 0% | 8% |
| CC(C)N1C(=O)Cc2cc(Nc3ncc(C(F)(F)F)c(NCc4cccc(S(C)(=O)=O)c4)n3)ccc21 | 0% | 33% | 87% | 0% | 70% | 0% | 0% | 0% | 86% | 10% | 0% | 0% | 0% | 42% | 0% | 23% | 0% | 20% | 50% | 13% |
| Cl.Oc1cc(-c2nc(-c3ccccc3)[nH]c2-c2ccncc2)ccc1Cl [SB-386023] | 53% | 0% | 0% | 32% | 9% | 11% | 29% | 5% | 10% | 1% | 31% | 67% | 92.8% | 0% | 6% | 0% | 0% | 23% | 26% | 0% |
| CCN(CC)CCOc1ccc(Nc2ncc3cc(-c4c(Cl)cccc4Cl)c(=O)n(C)c3n2)cc1 [SB-601273] | 99.5% | 60% | 89% | 84% | 65% | 99.1% | 99.4% | 99.9% | 42% | 89% | 97.6% | 99.5% | 98% | 94% | 98.8% | 5% | 2% | 96.8% | 100% | 100% |
| Cl.Cl.NC[C@H](Cc1ccc(C(F)(F)F)cc1)NC(=O)c1cc(Br)c(-c2ccnc3[nH]ccc23)s1 [GSK1487252] | 0% | 7% | 10% | 75% | 11% | 2% | 0% | 0% | 4% | 8% | 24% | 0% | 0% | 35% | 0% | 8% | 4% | 0% | 0% | 19% |
| Cc1cc(C(=O)Nc2ccc(Oc3ccc4nc(NC(=O)C5CC5)cn4n3)cc2)nn1-c1ccccc1 | 0% | 7% | 22% | 0% | 0% | 0% | 1% | 0% | 57% | 37% | 16% | 30% | 21% | 82% | 38% | 0% | 0% | 12% | 53% | 0% |
| CCn1c(-c2nonc2N)nc2c(C#CC(C)(C)O)nc(OCCN)cc21.Cl.Cl [GSK902056] | 0% | 17% | 0% | 0% | 0% | 0% | 0% | 0% | 0% | 1% | 14% | 0% | 0% | 13% | 0% | 0% | 0% | 0% | 0% | 21% |
| Nc1nc(Nc2ccccc2)cc(-c2ccc3c(N)n[nH]c3c2)n1 [GSK2225749] | 24% | 0% | 0% | 0% | 36% | 32% | 2% | 23% | 28% | 0% | 0% | – | 0% | 35% | 3% | 0% | 2% | 46% | 0% | 0% |
